# HSF1 inh: HSF1 inhibition | AID 2098 | activity change, negative = inhibition, % at 7.5 µM (by protocol) | 0.77% of 300,000 active | NIH3T3-HGL HSE-luciferase, MG132-induced, luminescence 8 h; hits give low values;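 active = more than half of replicate wells show activity change below -50%, luminescence cut by over half; inconclusive = some wells, but at most half, below -50%; inactive = no replicate well below -50%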;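 also: luciferase reports HSF-1 transcriptional activity via heat shock element; 0% = median of DMSO wells and -100% = zero luminescence signal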
# HSF1 activator: increases HSF-1 driven luciferase reporter signal; AID 504408; NIH3T3-HGL HSF-1 luciferase reporter, MG132, 8 h; 100% = twice DMSO control signal; 1.7% of 300,000 active; activation, % at 9 µM;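 active = mean replicate activation of at least 50% with a set share of replicates each reaching 50%; inconclusive = only one of those two conditions met; inactive = mean below 50% and too few replicates reaching it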;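 also: 0% = median of the neutral control wells and 100% = twice that signal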
# esBAF inh: inhibitors of esBAF chromatin remodeling in mouse ES cells. Bmi1-luciferase knock-in reporter, 24 h; 100% = twice the neutral-well signal. reporter increase, % at 12.5 µM. 2% of 350,000 active; in the data active = activation above about 40%; inconclusive = no clear call, values can overlap the other calls;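 also: 0% = median of the plate's neutral control wells and 100% = double that signal; a rise in the Bmi1 reporter signal indicates esBAF inhibition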
# MITF TRPM1 HTS: MITF TRPM1 promoter activation in melanoma cells; activation, % at 12.5 µM; 0.75% of 300,000 active; SK-MEL-5 TRPM1-promoter luciferase, 24 h; % of positive control, neutral wells = 0;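 active = mean activation of at least 80% with every replicate also reaching 80%; inconclusive = mean reaches 80% but some replicate falls short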;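 also: 0% = neutral control wells and 100% = parthenolide positive control wells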
# Wnt act: activators of Wnt/beta-catenin signaling | Wnt/beta-catenin reporter cell assay, activator, plate reader | activation, % at 9.35 µM | 1.2% of 300,000 active | AID 743398; in the data active = activation above about 30%, passing the limit was not always enough; inconclusive = no clear call, values can overlap the other calls;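 also: 0% = neutral control wells and 100% = positive control wells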
# Starred values were filed as active, the others as inactive; ? = inconclusive; / = no result given. A selection: hits, their analogues and other compounds. The true share with any hit is near 3.9%.
SMILES,HSF1 inh,HSF1 activator,esBAF inh,MITF TRPM1 HTS,Wnt act
O=S(=O)(N[C@@H]1CC[C@H](CCn2cc(-c3ccccn3)nn2)O[C@H]1CO)c1cccc(F)c1,/,/,2.5,/,/
COc1ccc(C/C(C)=N\NC(=O)c2c[nH]c3ccccc23)cc1OC,11.0,9.7,2.3,3.1,39.4*
CCOc1ccc(C(=O)Nc2ccc3nc(N4CCN(CC)CC4)cc(C)c3c2)cc1,-0.6,6.1,-64.5,-8.3,0.6
CCOC(=O)c1sc(NC(=O)C2CC2)cc1C,3.0,14.5,17.4,25.9,6.0
O=C(NCC(c1ccco1)N1CCCC1)c1cc(=O)[nH]c2ccccc12 (stereo unspecified),/,/,-0.3,-11.8,58.1*
CCc1nnc(NC(=O)c2ccc(COc3ccccc3Cl)o2)s1,-2.8,-6.5,-4.6,/,0.5
O=C(C[C@@H]1CC[C@@H](NC(=O)c2ccncc2)[C@@H](CO)O1)NCCc1ccncc1,/,/,-1.1,/,/
CO[C@@H]1CC[C@H]2CCN(C)C(=O)C[C@H](c3ccccc3)CN(C)C(=O)c3cc(C#N)ccc3OC[C@H]1O2,/,/,-0.8,/,/
COC(=O)c1sccc1-c1ccc(C(=O)Nc2ccccc2)o1,16.5,?,73.9*,76.0,/
COc1ccc(NC(=O)c2cccs2)c([N+](=O)[O-])c1,12.1,23.4,86.3*,45.8,/
CN(C(=O)/C=C/c1ccc(F)cc1)C1CCCCC1,45.8,61.2*,/,/,0.5
Cc1ccc2nc(NC(=O)/C=C/c3ccc4c(c3)OCO4)sc2c1,-7.6,21.8,/,-5.0,-0.6
COc1ccc(CCNC(=O)CSc2nc3cc(Cl)ccc3o2)cc1OC,24.6,66.1*,-7.3,-8.7,/
O=C(COC(=O)C1CC1)c1c[nH]c2ccccc12,3.2,21.5,47.8*,63.5,/
CS(=O)(=O)N1[C@H](CO)[C@@H](c2ccc(C#CC3CC3)cc2)[C@@H]1C#N,/,/,-7.9,/,/
Cc1cc(/C=C2/NC(=O)N(Cc3ccccc3F)C2=O)c(C)n1C,7.7,14.4,-5.6,-1.6,/
COc1cc(/C=N/N2CCN(C3c4ccccc4-c4ccccc43)CC2)cc(OC)c1OC,48.0,102.8*,/,-12.5,-3.0
COCC(=O)Nc1ccc2c(c1)C(=O)N(C)C[C@H](OC)[C@@H](C)CN(C(=O)c1ccccc1F)[C@H](C)CO2,/,/,-7.2,/,/
CCOC(=O)c1sc(NC(=O)C(C)(C)C)cc1C,17.9,39.3,57.3*,/,26.8
CCCCN(C)C(=O)CCC(=O)Nc1ccc2nc(N3CCN(C)CC3)cc(C)c2c1,-69.9*,-76.2,/,14.5,7.8
CNC[C@H]1Oc2c(NS(=O)(=O)c3cn(C)cn3)cccc2C(=O)N([C@@H](C)CO)C[C@H]1C,/,/,-3.0,/,/
COc1cc(NC(=O)COc2ccccc2[N+](=O)[O-])ccc1NC(=O)c1cccs1,19.0,15.0,49.9*,-73.6,13.6
O=C(NC1CCCCC1)c1cc(-c2ccco2)on1,25.0,28.7,4.7,24.2,26.1
COc1ccccc1NC(=O)N(C)C[C@@H]1OCc2cn(nn2)CCCC(=O)N([C@H](C)CO)C[C@@H]1C,/,/,3.9,/,/
Cc1nc(Nc2ccccc2)sc1C,-51.7*,-58.8,13.5,26.5,2.6
SMILES,HSF1 inh,HSF1 activator,esBAF inh,MITF TRPM1 HTS,Wnt act
Cc1ccccc1N=Cc1ccc[nH]1,/,/,3.5,/,4.3
Clc1ccc(SCc2cc(-c3ccccc3)on2)cc1,10.5,21.9,-3.6,5.0,-2.0
COc1ccc2sc(NC(=O)CC(C)C)nc2c1,17.4,37.5,39.8,?,57.5*
C=CCNc1nc(C(=O)OCC(=O)c2ccc(F)cc2)cs1,11.0,3.8,30.1,21.2,0.4
Cc1cc(C(=O)N2C(C)CCCC2C)no1 (stereo unspecified),-0.9,-14.0,-3.5,-7.7,2.0
N#Cc1cccc(-c2nnc(SCc3ccccc3C#N)o2)c1,17.3,?,/,51.0,23.8
O=C(Nc1ccc(N2CCCCC2)cc1)c1cccnc1,17.0,15.4,61.9*,36.3,/
Cc1c(C(=O)Nc2ccc3c(c2)OCO3)oc2ccccc12,39.3,37.2,50.1*,42.2,26.6
CCOC(=O)c1ccc(-c2ccc(/C=N/NC(=O)Cc3nnc(N)s3)o2)cc1,27.0,71.2*,/,33.4,20.1
COc1ccccc1C(=O)COC(=O)c1cc(=O)[nH]c2ccccc12,10.3,-3.8,/,10.7,3.3
C[C@@H](NC(=O)C[C@H]1C[C@H]2c3cc(NC(=O)NC4CCCC4)ccc3O[C@H]2[C@@H](CO)O1)c1ccccc1,/,/,3.5,/,/
Cn1c(CNc2nc3ccccc3n2C)nc2ccccc21,13.9,24.6,68.0*,/,21.2
C(=N\n1cnnc1)/c1cccc(OCCOc2ccccc2)c1,4.6,5.3,34.7,22.0,/
Cc1nn(Cc2ccccc2Cl)c(Cl)c1C(=O)NCCc1ccccc1,40.5,61.1*,5.4,60.3,47.1*
O=C(NC1CCCCCC1)c1ccc2c(=O)n3c(nc2c1)CCCCC3,9.7,-2.3,21.4,91.9*,/
O=C(Nc1ccccc1)N1C[C@H]2[C@@H](c3ccccc31)[C@@H](CO)N2C(=O)c1ccccc1F,/,/,23.0,/,/
Cc1[nH]c2ccc(C(=O)NC3CCCC3)cc2c1C,/,/,27.7,/,14.5
COc1ccc(/C=N/NC(=O)c2ccn[nH]2)cc1CSc1ccccn1,22.1,9.4,44.9*,32.5,0.0
COc1ccc(NC(=O)c2sc3nc(C)cc(C)c3c2N)cc1,-4.9,11.4,?,104.5*,12.2
CCOC(=O)CCCNC(=O)CSc1nnc(-c2ccccc2)c(-c2ccccc2)n1,-3.3,7.9,1.2,1.2,4.8
O=C1/C(=C/Nc2ccc3c(c2)OCO3)CCc2ccccc21,-44.4,-46.2,/,-13.6,/
S=C(N/N=C1\CCc2ccccc21)NC1CCCCC1,-55.1*,-64.2,/,-0.9,-1.0
CCN1CCN(c2cc(C)c3cc(NC(=O)c4cc(OC)cc(OC)c4)ccc3n2)CC1,9.2,33.8,12.4,6.6,32.3*
C/C(=N\N=C(/N)c1nonc1N)c1ccc2c(c1)OCO2,53.1,100.8*,61.0*,/,12.3
Cc1ccc2nc(NC(=O)Cc3cccs3)sc2c1,25.5,45.4,38.3,47.3,/
O=C(Nc1cccc([N+](=O)[O-])c1)c1ccc2c(c1)OCCO2,15.1,24.3,/,61.7,47.3*
Cc1cc([N+](=O)[O-])ccc1N=Nc1c(N)[nH]n(-c2ccccc2)c1=O,2.6,21.2,/,0.9,-0.9
CSc1nc(Cl)cc(Nc2ccc(O)cc2)n1,14.6,37.2,/,19.7,37.8*
